Cycloheximide cs: Cycloheximide Counterscreen for Small Molecule Inhibitors of Shiga Toxin | cell reporter, cycloheximide protein synthesis inhibition counterscreen | max response, % | 300,000 tested, 12% active | AID 2314, 2010; in the data active = max response mostly above about 13%, no sharp cut-off; inactive = mostly below about 14%; also: read at 38.3 µM for the half of the compounds with a filed dose
Marburg entry inh: qHTS for inhibitors of binding or entry into cells for Marburg Virus; Marburg virus pseudotyped entry inhibition, cell reporter; Potency, µM (top dose mostly 37.8 µM), actives largely listed as inhibitors; 300,000 tested, 1.8% active; calls by dose curve; tested in HEK293 cells
Pf growth 96h: Primary qHTS for delayed death inhibitors of the malarial parasite plastid, 96 hour incubation; P. falciparum luciferase reporter growth, 96 h; Potency, µM (titrated, usually from 28.7 µM), most hits filed as inhibitors; 320,000 tested, 6.9% active
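Cell-based qHTS: luciferase-tagged P. falciparum in erythrocytes (2% hematocrit, 0.05% parasitemia final) incubated with compounds for 96 hours, 37 C, 5% CO2; luciferase detection reagent then added and luminescence measured.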
Lassa entry inh: qHTS for Inhibitors of binding or entry into cells for Lassa Virus; 300,000 tested, 1.2% active; Lassa virus pseudotype entry inhibition, cell reporter; Potency, µM (titrated, usually from 37.9 µM), usual class: inhibitors; calls by dose curve; tested in HEK293 cells; also: nearly all actives have a fitted effect of over 50% in size
Shiga inhibitor: A qHTS for Small Molecule Inhibitors of Shiga Toxin; Vero cells, Shiga toxin protein synthesis inhibition reporter; inhibition, % at 38.7 µM; 290,000 tested, 9.2% active; AID 2315, 2010; in the data active = inhibition mostly above about 28%, no sharp cut-off; inactive = mostly below about 43%
Pf growth 48h: Primary qHTS for delayed death inhibitors of the malarial parasite plastid, 48 hour incubation; Potency, µM (titrated, usually from 28.7 µM), hits mostly inhibitors; 310,000 tested, 5.9% active; P. falciparum luciferase growth in erythrocytes, 48 h
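Luciferase-expressing parasites in RBCs, 2% Hct / 0.1% parasitemia final; RPMI 1640 + 0.5% Albumax; 37 C, 5% CO2, one generation; luminescence read-out, lower signal = inhibition.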
Numbers stand for hits; n = inactive; u = inconclusive; x = no result given; [ ] = dose if it differs, or a comment. In the library only some 19% were active in any assay of this set; here they are far more common. Unless noted, calls follow the shape of the dose curve; as a rule, active = well fitted inhibition curve with a large enough effect; inconclusive = small, poorly fitted or top-dose-only effect, or another doubt; inactive = no such curve, though single readings can be large or run the other way.

SMILES | Cycloheximide cs | Marburg entry inh | Pf growth 96h | Lassa entry inh | Shiga inhibitor | Pf growth 48h
O=C(NNC(=O)C1CC=CCC1)c1ccccc1Cl (stereo not given) | 20 | u | n | n | n | n
COc1ccc(CN2CCC(n3nccc3NC(=O)C3CCCC3)CC2)c(OC)c1 | n | u | n | n | n | u
COc1ccc(/C=C/C(=O)Nc2sc3c(c2C(N)=O)CCCC3)cc1 | x | x | x | n | x | x
O=C(NCC1CCCCC1)C1(CC2CC(c3ccc(Cl)cc3)=NO2)CCNCC1 (stereo not given) | n | x | u | x | n | u
O=C(Nc1ccc(Br)cc1)c1ccc(F)c(S(=O)(=O)NCc2cccs2)c1 | n | u | u | 4µM | n | u
Cc1ccc(-c2noc(C3CCCN(C(=O)c4ccc(Cl)cc4)C3)n2)o1 (stereo not given) | 35.6 | u | n | u | n | n
CCOC(=O)[C@@H]1[C@H]2COc3ccc(Br)cc3[C@@H]2N2C(=O)N(c3ccccc3)C(=O)[C@]12C | n | x | n | x | n | u
COc1ccccc1N1CCN(/N=C\c2ccc(C)o2)CC1 | n | n | u | n | 100 | n
CCN(CC)c1ccc(CNc2nc3ccccc3n2CCN2CCOCC2)cc1 | n | 11µM | n | n | n | u
Cc1ccc(N2C(=O)C3C(C2=O)N2C(c4cccs4)C4C(=O)N(c5ccc(C)cc5)C(=O)C4N2C3c2cccs2)cc1 (stereo not given) | n | n | 1.85µM | n | n | u
CCOC(=O)c1ccc(-c2ccc3c(c2)CCC3)nc1C | 28.9 | x | n | x | 93.3 | n[0.00184 µM]
CCOC(=O)c1c(NC(=O)C2CCCCC2C(=O)O)sc2c1CCCCC2 (stereo not given) | n | n | n | n | n | n
CC(C)CNC(=O)c1c2c(nc3ccccc13)-c1ccccc1CC2 | n | n | n | n | n | u
CC(=O)NCCOc1ccc(C(=O)O)cc1 | n | n | n | n | n | n
CCOC(=O)/C(=N/Nc1ccc(C)cc1)S(=O)(=O)c1ccc(Cl)cc1 | 23 | u | x | n | n | n
O=C(O)/C=C/C(=O)NCc1ccccn1 | n | n | n | n | n | n
COc1ccc(C2C3=C(N=C4SCC(=O)N42)c2ccccc2CC3)cc1OC (stereo not given) | n | n | n | n | n | 2.3µM
O=[N+]([O-])c1cccc(NNS(=O)(=O)c2ccccc2F)c1 | n | 8.91µM | n | u | n | n
O=C(O)C1(c2ccccc2)CCN(S(=O)(=O)c2ccc(Br)cc2)CC1 | n | u | u | n | x | n
COc1ccc2cc(-c3ccccc3)c(=O)oc2c1 | 32 | u | n | 4.5µM | 52 | n
Nc1nonc1-n1nnc(C(=O)N/N=C/c2ccc(OCc3cccc(Cl)c3)cc2)c1CN1CCCCC1 | 27 | x | n | x | n | n
Oc1ccccc1Nc1nc(-c2ccccc2O)nc2ccccc12 | n | u | 1.31µM | n | n | 1.04µM
O=C(c1cc2ncc(Br)cn2n1)N1CCN(C(=O)c2ccco2)CC1 | n | n | n | n | n | n
O=C(Nc1cccc(C(=O)O)c1)/C(=C\C=C\c1ccccc1)NC(=O)c1ccccc1 | n | n | u | n | n | n
CCC(=O)Nc1ccc2nc(SCCOc3cccc(C)c3)sc2c1 | x | n | x | n | x | x
SMILES | Cycloheximide cs | Marburg entry inh | Pf growth 96h | Lassa entry inh | Shiga inhibitor | Pf growth 48h
CCN(CC)C(=O)c1ccc(S(=O)(=O)c2ccccc2)cc1 | n | u | n | u | n | n
NS(=O)(=O)c1ccc(CCNC(=O)/C=C/c2ccc([N+](=O)[O-])cc2)cc1 | n | n | n[5.75 µM] | n | n | u
CN(c1ccccc1)c1nc(N)c([N+](=O)[O-])c(N2CCCC2)n1 | 36.9 | x | n | x | 80.9 | n
Fc1ccccc1/C=N/Nc1ncnc2ccccc12 | 40.5 | u | n | u | n | n
COc1ccccc1N1CCN(/N=C/C=C/c2ccccc2[N+](=O)[O-])CC1 | n | u | n | n | 67 | n
CCOCCCNC(=O)c1cc2c(=O)[nH]c3ccccc3c2s1 | n | n | n | n | n | u
CCOc1ccccc1C1C(C(=O)Nc2ccccc2)=C(C)Nc2nc(-c3ccccc3)nn21 (stereo not given) | x | n | x | n | x | x
Cc1ccc(-c2ccc([C@H]3[C@H]4C=CC[C@@H](C)[C@@H]4C(=O)N3Cc3ccccc3)c(F)c2)cc1 | n | x | 10.4µM | x | n | 11.7µM

Screens (PubChem BioAssay)
